The campaign covered roughly 5,500 compounds. About 2,000 (36%) were called active. Inconclusive results (about 18%) are left out. Rule as the data show it: active = normalized growth mostly below about 0.91 (no sharp cut-off); inconclusive = no clear call, values can overlap the other calls; inactive = mostly above about 0.92. Some of the results follow.
Assay: chemical genetic growth profiling, strain panel (AID 1159580);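 also: tested at 20 µM; growth read once vehicle control cultures reached saturation at 30 °C; 1 = growth at the plate median or of vehicle wells; lower values mean less growth of the strain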
Details: growth OD

Measured: normalized growth

C=CCSCC1Nc2cc(Cl)c(S(N)(=O)=O)cc2S(=O)(=O)N1 (configuration not stated)
inactive: S. cerevisiae deletion strains, locus YJR075W, strain HOC1, stronger effect = lower value 1.01 | S. cerevisiae deletion strains, locus YKL009W, strain mrt4, stronger effect = lower value 1.02 | S. cerevisiae deletion strains, locus YKL068W, stronger effect = lower value 1.02 | S. cerevisiae deletion strains, locus YKL085W, strain MDH1 (second series), stronger effect = lower value 1 | S. cerevisiae deletion strains, locus YKL085W, strain MDH1, stronger effect = lower value 1 | S. cerevisiae deletion strains, locus YKL160W, strain elf1, stronger effect = lower value 0.994 | S. cerevisiae deletion strains, locus YKL190W, strain CNB1, stronger effect = lower value 1.01 | S. cerevisiae deletion strains, locus YKR001C, strain vps1, stronger effect = lower value 1.02 | S. cerevisiae deletion strains, locus YKR026C, strain gcn3, stronger effect = lower value 1 | S. cerevisiae deletion strains, locus YKR091W, strain srl3, stronger effect = lower value 1 | S. cerevisiae deletion strains, locus YLL001W, strain dnm1, stronger effect = lower value 0.997 | S. cerevisiae deletion strains, locus YLL026W, stronger effect = lower value 0.998 | S. cerevisiae deletion strains, locus YLL041C, strain sdh2, stronger effect = lower value 1 | S. cerevisiae deletion strains, locus YLR027C, strain aat2, stronger effect = lower value 0.996 | S. cerevisiae deletion strains, locus YLR039C, strain RIC1, stronger effect = lower value 1.02 | S. cerevisiae deletion strains, locus YLR058C, strain SHM2, stronger effect = lower value 1.01 | S. cerevisiae deletion strains, locus YLR102C, strain apc9, stronger effect = lower value 1.04 | S. cerevisiae deletion strains, locus YLR113W, strain HOG1, stronger effect = lower value 1.06 | S. cerevisiae deletion strains, locus YLR221C, strain rsa3, stronger effect = lower value 0.988 | S. cerevisiae deletion strains, locus YLR258W, strain gsy2, stronger effect = lower value 0.998 | S. cerevisiae deletion strains, locus YLR262C, strain YPT6 (second series), stronger effect = lower value 0.989 | S. cerevisiae deletion strains, locus YLR262C, strain YPT6, stronger effect = lower value 1.04 | S. cerevisiae deletion strains, locus YLR268W, strain sec22, stronger effect = lower value 1.02 | S. cerevisiae deletion strains, locus YLR320W, strain mms22, stronger effect = lower value 0.985 | S. cerevisiae deletion strains, locus YLR330W, strain CHS5, stronger effect = lower value 1.01 | S. cerevisiae deletion strains, locus YLR342W, strain FKS1 (second series), stronger effect = lower value 0.996 | S. cerevisiae deletion strains, locus YLR342W, strain FKS1, stronger effect = lower value 1.01 | S. cerevisiae deletion strains, locus YLR357W, strain rsc2, stronger effect = lower value 0.991 | S. cerevisiae deletion strains, locus YLR370C, strain arc18, stronger effect = lower value 1 | S. cerevisiae deletion strains, locus YLR371W, strain rom2, stronger effect = lower value 1.02 | S. cerevisiae deletion strains, locus YLR384C, strain iki3, stronger effect = lower value 1 | S. cerevisiae deletion strains, locus YLR418C, strain cdc73, stronger effect = lower value 1.04 | S. cerevisiae deletion strains, locus YML016C, strain PPZ1, stronger effect = lower value 1.01 | S. cerevisiae deletion strains, locus YML032C, strain rad52, stronger effect = lower value 1.03 | S. cerevisiae deletion strains, locus YML120C, strain ndi1, stronger effect = lower value 1 | S. cerevisiae deletion strains, locus YML124C, strain tub3, stronger effect = lower value 1.02 | S. cerevisiae deletion strains, locus YMR058W, strain fet3, stronger effect = lower value 0.998 | S. cerevisiae deletion strains, locus YMR078C, strain ctf18, stronger effect = lower value 1.03 | S. cerevisiae deletion strains, locus YMR125W, strain sto1, stronger effect = lower value 0.998 | S. cerevisiae deletion strains, locus YMR129W, stronger effect = lower value 1 | S. cerevisiae deletion strains, locus YMR205C, strain PFK2, stronger effect = lower value 0.995 | S. cerevisiae deletion strains, locus YMR223W, strain ubp8, stronger effect = lower value 1.02 | S. cerevisiae deletion strains, locus YMR231W, strain pep5, stronger effect = lower value 1 | S. cerevisiae deletion strains, locus YMR263W, strain SAP30, stronger effect = lower value 1.02 | S. cerevisiae deletion strains, locus YMR307W, strain GAS1, stronger effect = lower value 1.1 | S. cerevisiae deletion strains, locus YNL067W, strain RPL9B, stronger effect = lower value 1.01 | S. cerevisiae deletion strains, locus YNL071W, strain lat1, stronger effect = lower value 0.999 | S. cerevisiae deletion strains, locus YNL128W, strain TEP1, stronger effect = lower value 1.01 | S. cerevisiae deletion strains, locus YNL153C, strain GIM3, stronger effect = lower value 1.01 | S. cerevisiae deletion strains, locus YNL183C, strain NPR1, stronger effect = lower value 0.977 | S. cerevisiae deletion strains, locus YNL209W, strain ssb2, stronger effect = lower value 0.999 | S. cerevisiae deletion strains, locus YNL233W, strain BNI4, stronger effect = lower value 0.998 | S. cerevisiae deletion strains, locus YNL248C, strain rpa49, stronger effect = lower value 0.989 | S. cerevisiae deletion strains, locus YNL250W, strain rad50, stronger effect = lower value 1.03 | S. cerevisiae deletion strains, locus YNL271C, strain bni1, stronger effect = lower value 1.03 | S. cerevisiae deletion strains, locus YNL298W, strain CLA4, stronger effect = lower value 1.04 | S. cerevisiae deletion strains, locus YNL307C, strain MCK1, stronger effect = lower value 1.01 | S. cerevisiae deletion strains, locus YNL322C, strain KRE1 (second series), stronger effect = lower value 0.995 | S. cerevisiae deletion strains, locus YNL322C, strain KRE1, stronger effect = lower value 1.01 | S. cerevisiae deletion strains, locus YNR049C, strain mso1, stronger effect = lower value 0.998 | S. cerevisiae deletion strains, locus YNR052C, strain pop2, stronger effect = lower value 1.03 | S. cerevisiae deletion strains, locus YOL006C, strain TOP1, stronger effect = lower value 1.03 | S. cerevisiae deletion strains, locus YOL012C, strain htz1 1.06 | S. cerevisiae deletion strains, locus YOL147C, strain pex11, stronger effect = lower value 1.02 | S. cerevisiae deletion strains, locus YOR001W, strain rrp6, stronger effect = lower value 0.977 | S. cerevisiae deletion strains, locus YOR061W, strain CKA2, stronger effect = lower value 1.01 | S. cerevisiae deletion strains, locus YOR069W, strain VPS5, stronger effect = lower value 1.01 | S. cerevisiae deletion strains, locus YOR070C, strain gyp1, stronger effect = lower value 1 | S. cerevisiae deletion strains, locus YOR080W, strain dia2, stronger effect = lower value 1 | S. cerevisiae deletion strains, locus YOR083W, strain WHI5, stronger effect = lower value 0.999 | S. cerevisiae deletion strains, locus YOR106W, strain vam3, stronger effect = lower value 0.985 | S. cerevisiae deletion strains, locus YOR136W, strain idh2, stronger effect = lower value 1.03 | S. cerevisiae deletion strains, locus YOR144C, strain elg1, stronger effect = lower value 1.02 | S. cerevisiae deletion strains, locus YOR184W, strain ser1, stronger effect = lower value 1.03 | S. cerevisiae deletion strains, locus YOR231W, strain MKK1, stronger effect = lower value 1.03 | S. cerevisiae deletion strains, locus YOR265W, strain rbl2, stronger effect = lower value 1.03 | S. cerevisiae deletion strains, locus YOR270C, strain vph1, stronger effect = lower value 0.974 | S. cerevisiae deletion strains, locus YOR290C, strain snf2, stronger effect = lower value 0.987 | S. cerevisiae deletion strains, locus YOR316C, strain cot1, stronger effect = lower value 1.03 | S. cerevisiae deletion strains, locus YPL051W, strain arl3, stronger effect = lower value 1 | S. cerevisiae deletion strains, locus YPL055C, strain LGE1, stronger effect = lower value 1.02 | S. cerevisiae deletion strains, locus YPL078C, strain atp4, stronger effect = lower value 0.989 | S. cerevisiae deletion strains, locus YPL106C, strain sse1, stronger effect = lower value 1.04 | S. cerevisiae deletion strains, locus YPL240C, strain hsp82, stronger effect = lower value 1.01 | S. cerevisiae deletion strains, locus YPL241C, strain CIN2, stronger effect = lower value 1.01 | S. cerevisiae deletion strains, locus YPL256C, strain CLN2, stronger effect = lower value 1.07 | S. cerevisiae deletion strains, locus YPR119W, strain clb2, stronger effect = lower value 1.02 | S. cerevisiae deletion strains, locus YPR141C, strain kar3, stronger effect = lower value 1.03 | S. cerevisiae deletion strains, locus YPR163C, strain tif3, stronger effect = lower value 1.02 | S. cerevisiae deletion strains, locus YPR167C, strain met16, stronger effect = lower value 1.03 | S. cerevisiae deletion strains, strain wtn01, stronger effect = lower value 1.02 | S. cerevisiae strains, strain wild type, stronger effect = lower value 1.01

From PubChem BioAssay AID1159580 (chemical genetic matrix, 2015)
